Reference: PubChem BioAssay (EPA / NIEHS)
Results filed as inconclusive are left out. The source made the active and inactive calls. The calls were made as follows, unless noted: active = hit-call score of the fitted dose curve at least 0.9, where 1 is the maximum; inconclusive = response in the unintended direction; inactive = score below 0.9.

Tests used:
[1] = TOX21_p53_BLA_p2_viability: Viability Assessment in the Tox21 HCT-116 p53 Agonism Beta-lactamase Assay, Phase 2 (AID 2283591);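 also: compound exposure lasted 16 h at 37 °C; actives lower the ATP signal meaning cytotoxicity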
Method in brief: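 HCT-116 p53-bla cells (4000/well) rested 5 h at 37C, then received compounds in DMSO (217-fold dilution) for 16 h at 37C, 5% CO2. After the CCF4 read, CellTiter-Glo was added; ATP luminescence was read after 30 min at room temperature.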

[2] = TOX21_p53_BLA_p4_viability: Viability Assessment in the Tox21 HCT-116 p53 Agonism Beta-lactamase Assay, Phase 4 (AID 2283597);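 also: hits lower the luminescence signal meaning cytotoxicity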
Method in brief: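 HCT116 p53-bla cells (4000/well) rested 5 h at 37C, then received compounds in DMSO (217-fold dilution) for 16 h at 37C, 5% CO2. CellTiter-Glo was added after the CCF4-AM read, and luminescence was read after 30 min at room temperature.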

[3] = molecular target: Cellular tumor antigen p53 (Homo sapiens) (UniProt P04637); test: TOX21_p53_BLA_p4_ratio: Tox21 HCT-116 p53 Agonism Beta-lactamase Assay, Ratio, Phase 4 (AID 2283601)
Chain of Cellular tumor antigen p53 (Homo sapiens) (P04637 whole entry, looked up): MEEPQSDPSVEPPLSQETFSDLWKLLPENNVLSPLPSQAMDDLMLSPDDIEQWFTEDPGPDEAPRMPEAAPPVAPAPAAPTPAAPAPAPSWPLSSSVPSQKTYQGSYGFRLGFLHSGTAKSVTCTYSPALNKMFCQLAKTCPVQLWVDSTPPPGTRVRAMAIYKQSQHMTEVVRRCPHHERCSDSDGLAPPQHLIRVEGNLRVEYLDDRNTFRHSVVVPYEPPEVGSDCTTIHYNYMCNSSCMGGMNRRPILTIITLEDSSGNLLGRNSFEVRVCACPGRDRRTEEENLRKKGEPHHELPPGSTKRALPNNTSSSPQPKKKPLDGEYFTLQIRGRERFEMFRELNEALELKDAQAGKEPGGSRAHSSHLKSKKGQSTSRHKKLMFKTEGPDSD
Method in brief: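 HCT116 cells carrying an inducible beta-lactamase reporter were plated at 4000 cells/well, rested 5 h, then exposed to compounds in DMSO (217-fold dilution) for 16 h at 37C. CCF4-AM substrate was loaded 2 h at room temperature; 460/530 nm emission ratio scored gain-of-signal versus DMSO.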

[4] = molecular target: Thyroid hormone receptor alpha (Rattus norvegicus) + Thyroid hormone receptor beta (Rattus norvegicus) (UniProt P18113+P63059); test: TOX21_TR_LUC_GH3_Antagonist_Followup: Tox21 GH3 Thyroid Hormone Receptor Antagonism Luciferase Follow-Up Assay (AID 2283942)
Method in brief: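 Rat pituitary GH3 cells with a TRα/TRβ-driven luciferase reporter, 5 h attachment, then 15 concentrations (92 uM to 5nM final) plus 1.0 nM T3 agonist, 24 h at 37C/5% CO2. ONE-Glo luminescence; signal change fitted against DMSO baseline.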

THRA (gene 7067) = THRA (gene 7067) (UniProt P10827); test: TOX21_TRA_COA_Antagonist_Followup_ratio: Tox21 Thyroid Hormone Receptor alpha Antagonism through Coactivator Recruitment Follow-Up Assay, Ratio (AID 2283953)
Chain of THRA (gene 7067) (P10827 whole entry, looked up, the tested form may be a part): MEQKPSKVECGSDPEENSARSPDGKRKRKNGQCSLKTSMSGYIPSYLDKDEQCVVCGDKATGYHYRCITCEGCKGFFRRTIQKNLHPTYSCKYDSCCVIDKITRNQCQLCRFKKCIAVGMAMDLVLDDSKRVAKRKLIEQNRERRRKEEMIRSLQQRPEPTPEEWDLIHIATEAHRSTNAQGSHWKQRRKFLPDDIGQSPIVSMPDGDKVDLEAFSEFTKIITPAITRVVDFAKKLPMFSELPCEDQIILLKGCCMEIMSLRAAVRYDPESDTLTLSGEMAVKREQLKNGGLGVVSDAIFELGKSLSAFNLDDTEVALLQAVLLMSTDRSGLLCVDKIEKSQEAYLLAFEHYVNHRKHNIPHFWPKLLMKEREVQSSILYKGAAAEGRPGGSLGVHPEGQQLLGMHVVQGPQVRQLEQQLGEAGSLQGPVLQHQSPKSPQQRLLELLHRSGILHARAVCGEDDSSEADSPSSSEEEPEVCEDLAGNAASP
Method in brief: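 520:495 nm emission ratio (excitation 340 nm) reports fluorescein-SRC-2 peptide recruitment to GST-TRα LBD by TR-FRET with Tb anti-GST antibody. Values were normalized to DMSO (0%) and T3 control wells (100%); loss of signal indicated antagonism.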

THRB (gene 7068) [5] = molecular target: THRB (gene 7068) (UniProt P10828); test: TOX21_TRB_BLA_Antagonist_Followup_ratio: Tox21 Thyroid Hormone Receptor beta Antagonism Beta-lactamase (BLA) Follow-Up Assay, Ratio (AID 2283958)
Chain of THRB (gene 7068) (P10828 whole entry, looked up, the tested form may be a part): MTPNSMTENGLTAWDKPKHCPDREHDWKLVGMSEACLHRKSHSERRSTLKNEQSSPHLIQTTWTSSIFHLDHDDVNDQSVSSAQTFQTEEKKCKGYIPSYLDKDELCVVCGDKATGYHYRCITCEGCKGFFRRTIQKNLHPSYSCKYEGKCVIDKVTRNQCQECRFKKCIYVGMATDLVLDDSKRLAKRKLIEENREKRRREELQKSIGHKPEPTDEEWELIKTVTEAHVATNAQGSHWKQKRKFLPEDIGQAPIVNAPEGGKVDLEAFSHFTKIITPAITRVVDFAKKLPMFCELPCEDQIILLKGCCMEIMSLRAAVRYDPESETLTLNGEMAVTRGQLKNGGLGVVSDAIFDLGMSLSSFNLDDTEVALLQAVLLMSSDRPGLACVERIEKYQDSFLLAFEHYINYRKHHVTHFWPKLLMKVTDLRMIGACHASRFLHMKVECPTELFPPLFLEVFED
Method in brief: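 HEK293T cells with a GAL4-TRb LBD fusion and UAS-bla reporter, 3,000 cells/well in phenol red-free DMEM with 2% charcoal-stripped FBS. Exposed 18 h at 37C to 11 concentrations in triplicate; CCF4 460:530 nm ratio after 2 h, DMSO-referenced.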

THRB (gene 7068) [6] = molecular target: THRB (gene 7068) (UniProt P10828); test: TOX21_TRB_COA_Antagonist_Followup_ratio: Tox21 Thyroid Hormone Receptor beta Antagonism through Coactivator Recruitment Follow-Up Assay, Ratio (AID 2283967)
Method in brief: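 Cell-free TR-FRET coactivator recruitment with GST-tagged TRβ LBD (5.0 nM) and fluorescein-labeled SRC-2 peptide (200 nM) detected by terbium anti-GST antibody (2 nM). The 520:495 nm emission ratio was normalized to DMSO (0%) and T3 (100%).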

[7] = molecular target: Cellular tumor antigen p53 (Homo sapiens) (UniProt P04637); test: TOX21_p53_BLA_p5_ratio: Tox21 HCT-116 p53 Agonism Beta-lactamase Assay, Ratio, Phase 5 (AID 2283599)
Method in brief: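 HCT-116 cells carrying a p53-inducible beta-lactamase reporter were seeded at 4000 cells/well and dosed after 5 h with compound in DMSO (217-fold dilution). After 16 h at 37C, CCF4-AM substrate was added for 2 h, and the 460/530 nm emission ratio was scored as gain-of-signal versus DMSO.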

[8] = TOX21_p53_BLA_p5_viability: Viability Assessment in the Tox21 HCT-116 p53 Agonism Beta-lactamase Assay, Phase 5 (AID 2283600)
Method in brief: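 Cells were plated at 4000/well, rested 5 h at 37C, then given compounds in DMSO (217-fold dilution) for 16 h at 37C, 5% CO2. Following the CCF4-AM beta-lactamase read, CellTiter-Glo was added and luminescence was read after 30 min at room temperature.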

[9] = CCTE_Harrill_HTTr_Viability_MCF7: CCTE's 6-hour Cell Viability Assessment for the High-Throughput Transcriptomics (HTTr) Platform, in MCF-7 cells cultured in DMEM + 10% fetal bovine serum, Harrill Lab (AID 2284010; active = hit-call score of the fitted dose curve at least 0.9, where 1 is the maximum; inactive = score below 0.9)
Method in brief: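 MCF-7 cells in DMEM + 10% FBS, 384-well, exposed 6 h to an eight-point dilution series. Membrane integrity scored by high-content imaging of propidium iodide exclusion; bidirectional fit versus DMSO.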

[10] = CCTE_Harrill_HTTr_Apoptosis_MCF7: CCTE's 6-hour Apoptosis Assessment for the High-Throughput Transcriptomics (HTTr) Platform, in MCF-7 cells cultured in DMEM + 10% fetal bovine serum, Harrill Lab (AID 2284011; active = hit-call score of the fitted dose curve at least 0.9, where 1 is the maximum; inactive = score below 0.9)
Method in brief: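 MCF-7 cells in DMEM + 10% fetal bovine serum were exposed to chemicals for 6 hours over an eight-point dilution series. Caspase-3/7 activation was imaged by high content imaging with CellEvent Caspase 3/7 Green; bidirectional fitting used DMSO as baseline.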

[11] = CCTE_Harrill_HTTr_CellCount_MCF7: CCTE's Cell Proliferation Assessment for the High-Throughput Transcriptomics (HTTr) Platform, Harrill Lab (AID 2284012);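 also: cells exposed to compound for six hours; intended direction is loss of nuclei count meaning fewer cells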
Method in brief: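 MCF7 cells exposed 6 hours to an eight-point dilution series; Hoechst-stained nuclei counted by high-content imaging. Bidirectional curve fitting against DMSO baseline.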

Measured: outcome

O=C(CCCCCCCCC#CI)Oc1ccccc1
inactive: [1] | [2] | [3] | [4] | THRA (gene 7067) | THRB (gene 7068) [5] | THRB (gene 7068) [6]

CCCc1nc(C(C)(C)O)c(C(=O)OCc2oc(=O)oc2C)n1Cc1ccc(-c2ccccc2-c2nn[nH]n2)cc1
inactive: [1] | [7]

CCCNCC(O)COc1ccccc1C(=O)CCc1ccccc1 (stereo not given)
inactive: [1] | [2] | [8]

CC(=O)N(CC(C)C(=O)O)c1c(I)cc(I)c(N)c1I (stereo not given)
inactive: [1] | [2] | [7] | [3]

c1ccc(COCc2ccccc2)cc1
inactive: [1] | [2] | [7] | [3]

CC(C)C(O)(c1ccc(OC(F)(F)F)cc1)c1cncnc1 (stereo not given)
inactive: [1] | [2] | [7] | [8] | [3]

Cc1ccc(C(C)NC(=O)[C@@H](NC(=O)OC(C)C)C(C)C)cc1 (stereo not given in full)
inactive: [1] | [2] | [7] | [8] | [3] | [9] | [10] | [11]

CN1C(C)(C)CCCC1(C)C
inactive: [1] | [7] | [8]

NC(=O)c1ccncc1
inactive: [1] | [2] | [7] | [3]

CCOC(=O)NCCC[Si](OCC)(OCC)OCC
inactive: [1] | [2] | [8]

CC(C)(C)C(=O)Oc1ccc(S(=O)(=O)Nc2ccccc2C(=O)NCC(=O)O)cc1
inactive: [1] | [2] | [8] | [3]

Nc1c(NC/C=C\COc2cc(CN3CCCCC3)ccn2)c(=O)c1=O
inactive: [1] | [7]

CS(=O)(=O)c1ccc([C@@H](O)[C@@H](CF)NC(=O)C(Cl)Cl)cc1
inactive: [1] | [7]

CN1C(CCl)Nc2cc(Cl)c(S(N)(=O)=O)cc2S1(=O)=O (stereo not given)
inactive: [1] | [2] | [7] | [3]
